This is an account of results in PubChem BioAssay (NCATS).

Molecules are shown by their SMILES. Inconclusive results are not listed. Active and inactive are the calls of the source. Unless noted, the call rests on the fitted dose curve; in most records, active means well fitted curve in either direction with a large enough effect (not every such curve was filed as active); inconclusive means small, poorly fitted or top-dose-only effect, or another doubt; inactive means flat fitted curve, though single readings scatter.

The target of test [1] is Lysosomal acid glucosylceramidase (Homo sapiens) (UniProt P04062). Description: Glucocerebrosidase-p2 (AID 348; in the data active means potency below about 10 µM; further: potency means the concentration at half of the fitted maximal effect). The settings on record: purified GBA, blue fluorogenic substrate, 40 min. In a few lines:
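Compounds titrated from 0.6 nM upwards against 0.2 nM enzyme in pH 5.9 citric acid/KH2PO4, taurocholate, tween-20; blue fluorogenic substrate 80 uM, 40 min room temperature, stopped and read Ex 365/Em 440 for AC50.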

A short description of test [2]: AP1 Signaling Pathway (AID 357).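 Further: ME-180 reporter cells stimulated with EGF at its EC50 level; on the % scale 0 is the no-effect control and ±100 the full control effect.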 The settings on record: ME-180 AP-1-bla reporter, EGF-induced, beta-lactamase ratio, 5 h; at 7.69 µM (top of the series) unless noted. In a few lines:
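Cells are seeded overnight, exposed to compound titrations and an EC50 level of EGF for 5 hours at 37 °C, then loaded with CCF4 dye for 2.5 hours. Beta-lactamase activity under the AP-1 element is read as a blue/green ratio.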

For test [3], the target named is Cytochrome P450 1A2 (Homo sapiens) (UniProt P05177). Description: p450-cyp1a2 (AID 410; calls by dose curve; further: potency means the concentration at half of the fitted maximal effect;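 on activity change, negative = inhibition: -100% = full effect of reference inhibitor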). The settings on record: recombinant CYP1A2, luciferin-ME demethylation, luminescence; series mostly up to 57 µM. Summed up:
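20nM CYP1A2 with 100uM Luciferin-ME (at Km) in 100mM KPO4; compound preincubated 10 min, NADPH regeneration added, 60 min at room temperature. Luciferin quantified by luminescence after detection reagent; normalized to 57 uM furafylline.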

Test [4] can be described thus: NFAT Signaling Pathway (AID 444).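 Further: carbachol stimulus at about its EC50 of 1 µM final; on the % scale 0 is the no-effect control and ±100 the full control effect.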 The settings on record: Jurkat NFAT-bla M1, carbachol, beta-lactamase ratio, 5 h; at 7.69 µM (top of the series) unless noted. In a few lines:
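Jurkat cells with NFAT-driven β-lactamase reporter and co-expressed M1 receptor, stimulated with carbachol (final 1 uM, ~EC50), compound titration, 5 h at 37 °C. CCF4 loaded 1 h at RT; 460/530 nm ratio gave %activity and AC50.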

Test [5] can be described thus: Stat Signaling Pathway (AID 446).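 Further: ME-180 cervical cancer cells given 40 pM IL-6 alongside compound; SIE-controlled beta-lactamase reporter measured as 460/530 nm FRET emission ratio; on the % scale 0 is the no-effect control and ±100 the full control effect.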 The settings on record: ME-180 SIE beta-lactamase reporter, IL-6 stimulated, 5 h; at 7.69 µM (top of the series) unless noted. Summed up: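 ME-180 SIE-bla cells; overnight plating; cpd + IL-6 40 pM, 5 h, 37 C; LiveBLAzer 2.5 h RT; 460/530 nm emission ratio. Normalized to 300 pM IL-6 and 125 nM JAK inhibitor controls.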
Test [6] addresses Glucocorticoid receptor (Homo sapiens) (UniProt P04150). In words: GR-GFP Redistribution (AID 450;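 active means compounds whose dose series gives a full or clear partial fitted curve of increased nuclear translocation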; further: potency means the concentration at half of the fitted maximal effect). The settings on record: U2OS GR-GFP nuclear translocation, laser cytometry, 2 h.
The target is the same in test [7]. In words: GR-EFC Redistribution (AID 451; calls by dose curve; further: potency means the concentration at half of the fitted maximal effect). The settings on record: CHO-K1 GR-EFC translocation, beta-gal luminescence, 2 h. In a few lines:
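CHO-K1 cells expressing nuclear EA and GR-ED fragments of b-gal; compounds titrated up to 46 uM final, 2 h at 37 C. GR nuclear translocation read as complemented b-gal luminescence after 1 h RT detection.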

The target of test [8] is Mitogen-activated protein kinase 10 (Mus musculus) (UniProt Q61831). Description: JNK3 AlphaScreen Assay (AID 530).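 Further: kinase came from lysate of stimulated human HepG2 cells; signal reports phosphorylation of biotinylated GST-cJun 1-79 at Ser73 with 10 µM ATP; on the % scale 0 is the no-effect control and ±100 the full control effect.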 The settings on record: JNK3 lysate, c-Jun phosphorylation; series mostly up to 57.1 µM. Summed up:
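Pre-activated (IL-1β/TNFα) JNK3 in HepG2 lysates phosphorylates biotin-GST-cJun(1-79), 10 uM ATP; anti-phospho-cJun(Ser73) AlphaScreen read at room temperature, pH 7.6 Tris buffer. Compounds pre-incubated 15 min as titrations.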

The target of test [9] is 3',5'-cyclic-AMP phosphodiesterase 4B (Homo sapiens) (UniProt Q07343). Description: qHTS Assay for Inhibitors of PDE-IV (AID 607; active means well fitted activation curve with a large enough effect in the main read-out, with a control signal flat, not every such curve was filed as active; further: % of control where 0% means no effect). The settings on record: HEK293 ACTOne CNG channel cells, membrane potential fluorescence; series mostly up to 22.9 µM. Summed up:
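ACTOne HEK293 cells carry a modified cAMP-gated CNG channel and express endogenous PDE4; plated 1000 cells/well, compounds up to 22.9 uM final. Membrane-potential dye fluorescence (ex 535/em 590) was read; parental cells received 10 uM forskolin + 100 uM RO 20-1724.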

The target in test [10] is Cytochrome P450 3A4 (Homo sapiens) (UniProt P08684). Description: qHTS Assay for Activators of Cytochrome P450 3A4 (AID 885; active means well fitted curve in the direction sought with a large enough effect; an effect the other way counts as inactive or inconclusive; further: nearly all actives have a fitted effect of over 65% in size). The settings on record: recombinant CYP3A4, Luciferin-PPXE luminescence, 60 min; series mostly up to 57.1 µM. Summed up: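 20nM CYP3A4 + 25uM Luciferin-PPXE (=KM), 200mM KPO4; cpd 10 min RT; NADPH regen, 60 min RT; stop w/ detection buffer, 20 min; luminescence. Normalized to 57 uM ketoconazole.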
Background: In qHTS, concentration-response curves come from the screen itself.

Test [11] has as its target Cytochrome P450 2C19 (Homo sapiens) (UniProt P33261). In words: qHTS Assay for Inhibitors and Substrates of Cytochrome P450 2C19 (AID 899; active means well fitted curve in the direction sought with a large enough effect; an effect the other way counts as inactive or inconclusive; further: potency means the concentration at half of the fitted maximal effect; nearly all actives have a fitted effect of over 60% in size). The settings on record: recombinant CYP2C19, luciferin-H EGE luminescence; series mostly up to 57.1 µM. In a few lines:
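5 nM human CYP2C19 with 10uM Luciferin-H EGE (at KM) in 50mM KPO4, compound preincubated 10 min at 37C, then NADPH regeneration for 60 min at 37C. Luciferin read by luminescence after detection reagent; normalized to 57uM ketoconazole as full inhibition.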

A short description of test [12]: Confirmation and Secondary Assay for Modulators of Hemoglobin Beta Chain Splicing at IVS2 654 locus (AID 910; active means well fitted curve in the direction sought with a large enough effect; an effect the other way counts as inactive or inconclusive;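 further: HeLa cells stably carrying EGFP split by mutant beta-globin IVS2-654 intron; % of control where 0% means no effect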). The settings on record: HeLa EGFP-654 splicing reporter, GFP fluorescence, 48 h; series mostly up to 38.3 µM. In a few lines:
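HeLa cells stably expressing EGFP interrupted by β-globin IVS2-654 intron, seeded overnight in Opti-MEM/2% FCS, then treated 2 days at 37 °C. Restored splicing read as total peak GFP intensity per well by laser scanning cytometry (488 nm excitation, 500–520 nm emission); 500 nM antisense PNA as control.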

Test [13] can be described thus: qHTS Assay for Identification of Small Molecule Agonists for Hypoxia Response Element Signaling Pathway (AID 914; active means well fitted activation curve with a large enough effect in the signal ratio, with a control signal flat, not every such curve was filed as active; the % refers to the signal ratio; further: % of control where 0% means no effect). The settings on record: ME-180 (cervical carcinoma) HRE-bla reporter, beta-lactamase ratio, CoCl2, 17 h; activation: stronger effect = higher value. Summed up:
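Reporter activity (beta-lactamase, CCF4 460nm/530nm ratio) in HRE-bla ME-180 cells is recorded after 17 h compound exposure with EC50 CoCl2 at 37 degrees Celsius. AC50 values come from titration data.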

The nature of test [14]: Confirmation and Secondary Assay for Modulators of Hemoglobin Beta Chain Splicing at IVS2 705 locus (AID 930; active means well fitted curve in the direction sought with a large enough effect; an effect the other way counts as inactive or inconclusive;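 further: HeLa cells stably expressing the EGFP-705 splicing reporter; % of control where 0% means no effect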). The settings on record: HeLa EGFP-705 splicing reporter, GFP fluorescence, 48 h; series mostly up to 38.3 µM. In a few lines: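 Stable HeLa line with EGFP disrupted by mutant beta-globin intron 2 (705). Overnight attachment, then 2 days of compound at 37C, 5% CO2. Signal: peak GFP intensity summed over objects 5-250 µm.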

Test [15] in a line: qHTS Assay for Lipid Storage Modulators (AID 1519; calls by dose curve). The settings on record: Drosophila S3 cells, BODIPY lipid droplet/cell ratio, laser cytometry, cells loaded with oleic acid; for activity change, negative = inhibition: at 57.5 µM (top of the series). In a few lines:
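Cells seeded at 5,000 per well were treated with compounds over a concentration series and loaded with oleic acid (400 uM, as added). Lipid droplet fluorescence (488 nm excitation, 500-530 nm channel) was read by laser-scanning cytometry and normalized to 20 uM Triacsin C.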

Test [16] can be described thus: Primary qHTS for small molecule stabilizers of the endoplasmic reticulum resident proteome: Secreted ER Calcium Modulated Protein (SERCaMP) assay (AID 1508630; active means well fitted curve in the direction sought with a large enough effect; an effect the other way counts as inactive or inconclusive; further: on the % scale 0 is the no-effect control and ±100 the full control effect). The settings on record: SH-SY5Y GLuc-SERCaMP (Gaussia luciferase released on ER calcium loss) secretion, thapsigargin, luminescence; series mostly up to 38.4 µM. Summed up:
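GLuc-SERCaMP-expressing SH-SY5Y cells, pretreated 16 h with compound, are challenged with thapsigargin to empty ER calcium stores; after 4 h, coelenterazine is added directly to the medium and luminescence is imaged.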

The mark [17] stands for this setting: measured here: cell count channel max response.
The mark [18] stands for this setting: measured here: lipid channel max response.

Sequence of Glucocorticoid receptor (Homo sapiens) (P04150 whole entry, looked up): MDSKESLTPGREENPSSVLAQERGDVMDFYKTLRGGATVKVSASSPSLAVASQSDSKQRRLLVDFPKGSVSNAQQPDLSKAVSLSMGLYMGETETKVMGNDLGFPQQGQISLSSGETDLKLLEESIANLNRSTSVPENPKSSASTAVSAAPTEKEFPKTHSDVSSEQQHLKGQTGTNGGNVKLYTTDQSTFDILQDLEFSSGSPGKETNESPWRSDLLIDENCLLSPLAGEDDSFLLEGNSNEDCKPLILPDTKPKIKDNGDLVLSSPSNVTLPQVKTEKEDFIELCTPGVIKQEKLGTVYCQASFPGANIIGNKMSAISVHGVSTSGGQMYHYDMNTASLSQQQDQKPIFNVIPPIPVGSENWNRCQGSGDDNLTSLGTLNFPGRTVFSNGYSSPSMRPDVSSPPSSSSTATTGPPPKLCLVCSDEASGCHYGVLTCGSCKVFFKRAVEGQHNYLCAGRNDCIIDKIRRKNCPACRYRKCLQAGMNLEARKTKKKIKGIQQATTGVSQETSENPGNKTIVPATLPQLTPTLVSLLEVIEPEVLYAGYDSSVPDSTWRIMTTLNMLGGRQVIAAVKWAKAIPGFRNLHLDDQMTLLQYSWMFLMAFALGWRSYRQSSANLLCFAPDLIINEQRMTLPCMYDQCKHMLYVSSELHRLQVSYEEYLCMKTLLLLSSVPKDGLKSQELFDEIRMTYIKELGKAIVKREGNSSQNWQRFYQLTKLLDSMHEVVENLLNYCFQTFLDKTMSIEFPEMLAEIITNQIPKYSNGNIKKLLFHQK
Sequence of 3',5'-cyclic-AMP phosphodiesterase 4B (Homo sapiens) (Q07343 whole entry, looked up): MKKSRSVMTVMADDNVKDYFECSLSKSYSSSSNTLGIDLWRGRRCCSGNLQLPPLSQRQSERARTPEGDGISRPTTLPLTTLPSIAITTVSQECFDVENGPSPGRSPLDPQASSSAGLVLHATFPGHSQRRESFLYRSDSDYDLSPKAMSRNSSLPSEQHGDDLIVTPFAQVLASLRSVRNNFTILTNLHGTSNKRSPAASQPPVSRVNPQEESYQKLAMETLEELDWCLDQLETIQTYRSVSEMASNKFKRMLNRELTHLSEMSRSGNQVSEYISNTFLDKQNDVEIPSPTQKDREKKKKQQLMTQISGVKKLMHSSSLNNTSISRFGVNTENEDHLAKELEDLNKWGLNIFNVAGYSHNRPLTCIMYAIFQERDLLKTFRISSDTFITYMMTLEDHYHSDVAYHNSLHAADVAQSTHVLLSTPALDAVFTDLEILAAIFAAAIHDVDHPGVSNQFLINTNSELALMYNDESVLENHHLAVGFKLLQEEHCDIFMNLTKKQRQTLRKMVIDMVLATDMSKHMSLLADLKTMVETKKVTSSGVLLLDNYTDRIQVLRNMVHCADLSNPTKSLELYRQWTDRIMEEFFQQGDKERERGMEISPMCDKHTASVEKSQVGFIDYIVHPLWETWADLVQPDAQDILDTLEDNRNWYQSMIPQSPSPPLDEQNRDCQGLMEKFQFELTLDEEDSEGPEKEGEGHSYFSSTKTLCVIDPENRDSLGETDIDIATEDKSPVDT
Sequence of Lysosomal acid glucosylceramidase (Homo sapiens) (P04062 whole entry, looked up): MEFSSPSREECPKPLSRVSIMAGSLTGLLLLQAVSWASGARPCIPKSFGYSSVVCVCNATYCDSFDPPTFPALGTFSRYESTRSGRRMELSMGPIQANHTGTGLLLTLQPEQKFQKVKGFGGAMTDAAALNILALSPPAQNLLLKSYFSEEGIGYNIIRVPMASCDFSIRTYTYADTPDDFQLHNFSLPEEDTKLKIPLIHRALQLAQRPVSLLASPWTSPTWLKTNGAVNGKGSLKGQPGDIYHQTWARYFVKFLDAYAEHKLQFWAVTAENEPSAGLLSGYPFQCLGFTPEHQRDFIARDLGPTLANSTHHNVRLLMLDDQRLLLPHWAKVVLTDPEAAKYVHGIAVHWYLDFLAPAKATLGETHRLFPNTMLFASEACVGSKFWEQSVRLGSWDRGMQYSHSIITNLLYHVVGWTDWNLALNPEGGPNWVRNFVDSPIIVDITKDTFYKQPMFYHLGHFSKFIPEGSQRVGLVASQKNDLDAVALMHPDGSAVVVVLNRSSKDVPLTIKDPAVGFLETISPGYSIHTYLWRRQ
Sequence of Cytochrome P450 1A2 (Homo sapiens) (P05177 whole entry, looked up): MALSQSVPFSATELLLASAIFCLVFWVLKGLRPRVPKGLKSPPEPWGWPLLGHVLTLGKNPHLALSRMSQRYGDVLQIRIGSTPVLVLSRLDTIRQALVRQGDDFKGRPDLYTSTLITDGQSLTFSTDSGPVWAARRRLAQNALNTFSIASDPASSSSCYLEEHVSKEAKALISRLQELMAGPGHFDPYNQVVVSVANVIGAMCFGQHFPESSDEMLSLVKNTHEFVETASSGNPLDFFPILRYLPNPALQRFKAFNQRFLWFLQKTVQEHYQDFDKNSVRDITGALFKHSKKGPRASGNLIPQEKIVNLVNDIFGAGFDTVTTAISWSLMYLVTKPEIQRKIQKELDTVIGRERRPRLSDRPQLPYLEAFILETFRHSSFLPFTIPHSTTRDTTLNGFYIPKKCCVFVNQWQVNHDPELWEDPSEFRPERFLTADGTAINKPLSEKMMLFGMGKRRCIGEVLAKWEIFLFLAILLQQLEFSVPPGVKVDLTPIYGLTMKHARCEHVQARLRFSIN
Sequence of Cytochrome P450 3A4 (Homo sapiens) (P08684 whole entry, looked up): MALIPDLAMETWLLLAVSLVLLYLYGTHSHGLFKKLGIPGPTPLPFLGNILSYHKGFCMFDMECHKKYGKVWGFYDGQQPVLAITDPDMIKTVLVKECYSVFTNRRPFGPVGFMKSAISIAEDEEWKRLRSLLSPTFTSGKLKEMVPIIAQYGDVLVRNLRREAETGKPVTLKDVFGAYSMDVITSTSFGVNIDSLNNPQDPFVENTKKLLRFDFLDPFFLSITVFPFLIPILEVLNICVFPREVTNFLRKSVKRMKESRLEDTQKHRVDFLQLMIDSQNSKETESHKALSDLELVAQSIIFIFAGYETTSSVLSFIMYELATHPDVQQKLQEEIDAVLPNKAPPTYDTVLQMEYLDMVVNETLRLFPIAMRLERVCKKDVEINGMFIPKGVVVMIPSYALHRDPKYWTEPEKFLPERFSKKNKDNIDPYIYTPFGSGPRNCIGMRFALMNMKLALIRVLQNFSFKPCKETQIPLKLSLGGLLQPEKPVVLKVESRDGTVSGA
Sequence of Cytochrome P450 2C19 (Homo sapiens) (P33261 whole entry, looked up): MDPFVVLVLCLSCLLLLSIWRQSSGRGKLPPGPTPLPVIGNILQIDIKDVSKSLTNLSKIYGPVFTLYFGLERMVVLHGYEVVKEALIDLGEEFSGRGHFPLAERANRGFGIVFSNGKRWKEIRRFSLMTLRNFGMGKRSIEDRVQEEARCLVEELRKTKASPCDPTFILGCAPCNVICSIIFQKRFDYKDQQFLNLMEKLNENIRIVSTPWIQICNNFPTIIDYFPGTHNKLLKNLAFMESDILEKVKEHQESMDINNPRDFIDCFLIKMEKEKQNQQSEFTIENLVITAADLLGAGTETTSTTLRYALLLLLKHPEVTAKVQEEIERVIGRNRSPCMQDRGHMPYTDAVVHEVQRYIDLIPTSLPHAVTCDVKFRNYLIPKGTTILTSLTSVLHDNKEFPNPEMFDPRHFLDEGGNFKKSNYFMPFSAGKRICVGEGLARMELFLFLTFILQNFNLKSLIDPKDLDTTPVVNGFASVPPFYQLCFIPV

Take `CC(=O)NCCNc1nc(-c2ccccc2Cl)nc2ccccc12`: the Potency in [1] is > 11.4 µM (inactive); in [3] it was 7.94 µM (active); in test [6], > 46 µM (inactive); in test [7], > 46 µM (inactive); in [11], 3.98 µM (active). Besides, the activity change, negative = inhibition in [2] was 22.6% (inactive); in test [4] it was -5.34% (inactive); in test [15], 8.12% (inactive). For the same compound, in [5], the activity, negative = inhibition is -10.3% (inactive). The compound was classed as inactive in test [8], in test [12] and in test [14]. The Potency entry in test [9], in test [10] and in test [16] was “inactive” each time. Further, in test [13], the activation was 19.9% (inactive). Also, the figures for the max response in test [15] (setting [17]) and in [15] (setting [18]) were 11.5% and 20.7%, respectively.

Turning to `COC(=O)N1CCC[C@@]2(CCN(C(c3ccccc3)c3ccccc3)C2)C1`, the Potency was > 11.4 µM (inactive) in [1], 12.6 µM (active) in test [3] and > 46 µM (inactive) in [7]. Besides, the activity change, negative = inhibition in [2] was -2.49% (inactive); in test [4], -6.57% (inactive); in [15], -5.11% (inactive). For the same compound, the activity, negative = inhibition in test [5] was 3.94% (inactive). Further, in [8], the compound was classed as inactive. Also, the max response in [15] (setting [17]) turned out to be 6.34%; in test [15] (setting [18]), 4.63%. In addition, the Potency result in test [16] is “inactive”.

Turning to `COc1ccccc1CNc1ncncc1-c1ccoc1`, the Potency was > 11.4 µM (inactive) in [1], 1.26 µM (active) in test [3], > 46 µM (inactive) in [6] and > 46 µM (inactive) in [7]. The results for the activity change, negative = inhibition in [2], in test [4] and in [15] were -6.36% (inactive), -22.1% (inactive) and 9.08% (inactive), respectively. The activity, negative = inhibition in [5] is -4.03% (inactive). The outcome in test [8], in test [12] and in test [14] was inactive. Also, the Potency result in test [10] and in [16] was “inactive” each time. The max response in test [15] (setting [17]) was -3.49%; in [15] (setting [18]) it was 5.8%.

For `COC(=O)N1CCC[C@@]2(CCN(C(=O)Nc3cccc(C#N)c3)C2)C1`, the results for the Potency in test [1] and in test [7] were > 11.4 µM (inactive) and > 46 µM (inactive), respectively. The activity change, negative = inhibition in test [2] was -12.4% (inactive); in [4] it was 19.3% (inactive); in [15], 6.94% (inactive). Moreover, the Potency result in test [3], in [9] and in test [16] was “inactive” throughout. In addition, the activity, negative = inhibition in [5] is 6.31% (inactive). Further, in test [8], the compound was called inactive. In addition, the max response is 4.39% in test [15] (setting [17]) and 15.8% in [15] (setting [18]).

With `COCC(=O)N1CCC2(CC1)CCN(c1ccccn1)CC2`, the Potency in test [1] was > 11.4 µM (inactive); in test [7], > 46 µM (inactive). The activity change, negative = inhibition in test [2] is -16.4% (inactive); in test [4], -3.68% (inactive); in test [15], 2.07% (inactive). In addition, the Potency result in test [3], in [9] and in test [16] was “inactive” in each case. In addition, the activity, negative = inhibition in [5] was -8.73% (inactive). The compound was called inactive in test [8]. Also, the max response stood at 0.785% in test [15] (setting [17]) and 4.41% in [15] (setting [18]).

`CN1CCCC2(CCN(C(=O)c3cccn3C)CC2)C1`: the Potency in test [1] was > 11.4 µM (inactive); in test [7] it was > 46 µM (inactive). The activity change, negative = inhibition in [2] is -4.17% (inactive); in test [4] it was -4.14% (inactive); in test [15], 1.86% (inactive). Further, the Potency entry in test [3], in test [9] and in [16] was “inactive” each time. In [5], the activity, negative = inhibition is 7.29% (inactive). In [8], the call was inactive. The max response in test [15] (setting [17]) came out at 11.8%; in [15] (setting [18]), 16.9%.
